Data published in PubChem BioAssay (NCATS).
Values joined by “and” are separate entries in the source; they are usually repeats but may differ in a detail not shown here. Equal entries are not always repeated. Inconclusive results are not listed. Active and inactive are the calls of the source. The call rests on the fitted dose curve; in most records, active means well fitted curve in the direction sought with a large enough effect; inconclusive means small, poorly fitted or top-dose-only effect, or another doubt; inactive means no such curve, though single readings can be large; an effect the other way counts as inactive or inconclusive.

Key:
[1] = target: Cellular tumor antigen p53 (Homo sapiens) (UniProt P04637); assay: Primary qHTS for small molecule compounds that upregulate eGFP-tagged delta133p53alpha (in N-terminal) cells. (AID 2060322); settings: NCI-H358 eGFP-delta133p53alpha fluorescence, 24 h; activation: stronger effect = higher value; further: nearly all actives have a fitted effect of over 75% in size; further: potency means the concentration at half of the fitted maximal effect;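 on activation: 0% = DMSO vehicle and 100% = reference activator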
Chain of Cellular tumor antigen p53 (Homo sapiens) (P04637 whole entry, looked up): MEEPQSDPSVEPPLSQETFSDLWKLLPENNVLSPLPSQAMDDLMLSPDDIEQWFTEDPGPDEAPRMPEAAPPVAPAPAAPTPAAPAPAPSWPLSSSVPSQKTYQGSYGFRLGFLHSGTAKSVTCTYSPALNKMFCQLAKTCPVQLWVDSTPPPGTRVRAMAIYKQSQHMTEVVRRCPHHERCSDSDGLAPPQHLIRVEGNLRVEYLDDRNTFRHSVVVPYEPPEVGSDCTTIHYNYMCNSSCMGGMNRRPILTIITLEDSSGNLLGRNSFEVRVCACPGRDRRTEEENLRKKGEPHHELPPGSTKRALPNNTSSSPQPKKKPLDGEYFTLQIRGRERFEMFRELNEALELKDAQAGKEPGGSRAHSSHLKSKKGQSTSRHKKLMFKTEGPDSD
Summary of the method: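 NCI-H358 cells pre-induced 24 h with 10 ng/ml doxycycline to express N-terminal eGFP-delta133p53alpha, then dosed 24 h at 37C without doxycycline; fixed, Hoechst-stained, GFP intensity by laser scanning cytometry, normalized to DMSO (0%) and 57.5 uM 5-azacytidine (100%).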

[2] = target: Aldehyde dehydrogenase, mitochondrial (Homo sapiens) (UniProt P05091); assay: qHTS for Inhibitors of the Aldehyde Dehydrogenase Family (ALDH2) Primary screen (AID 2061308); settings: ALDH2 enzyme inhibition qHTS, 1536-well; series mostly up to 56 µM;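 further: plate controls were vehicle for no effect and reference inhibitor for full effect; nearly all actives have a fitted effect of over 55% in size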
[3] = target: Retinaldehyde dehydrogenase 3 (Homo sapiens) (UniProt P47895); assay: qHTS for Inhibitors of the Aldehyde Dehydrogenase Family (ALDH1A3) Primary screen (AID 2061315); settings: ALDH inhibition qHTS; series mostly up to 56 µM;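 further: plate controls were DMSO vehicle for no effect and reference inhibitor for full effect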
[4] = BET inhibitor-based combinations targeting novel dependencies in MECOM-rearranged (r) AML: SET-2 cell line (AID 2202231); settings: SET-2 AML cells viability, CellTiter-Glo luminescence, 48 h; viability: stronger effect = lower value, concentration not given here; further: nearly all actives have a fitted effect of over 35% in size; further: potency means the concentration at half of the fitted maximal effect;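 on viability: plate controls were DMSO treated cells for no effect and wells without cells for full effect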
Summary of the method: (§1)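 Each compound was tested at eleven concentrations on cells seeded at 500/well. After two days' incubation, ATP-based luminescence reported viability; responses relative to DMSO and blank wells yielded AUC and cell-line-centred Z-AUC.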

[5] = BET inhibitor-based combinations targeting novel dependencies in MECOM-rearranged (r) AML: OCI-AML3 cell line (AID 2202232); settings: CellTiter-Glo luminescence, 48 h; Potency: OCI-AML3 viability; series mostly up to 46 µM; further: nearly all actives have a fitted effect of over 35% in size; further: potency means the concentration at half of the fitted maximal effect
Summary of the method: as §1

[6] = BET inhibitor-based combinations targeting novel dependencies in MECOM-rearranged (r) AML: HNT-34 cell line (AID 2202234); settings: HNT-34 AML viability, CellTiter-Glo luminescence, 48 h; series mostly up to 46 µM; further: nearly all actives have a fitted effect of over 35% in size; further: potency means the concentration at half of the fitted maximal effect
Summary of the method: (§2)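 First, 500 cells per well were seeded; next, drugs were pinned as 11-point doses; then plates sat 48 hr in the incubator; finally CellTiter-Glo was added and luminescence read, with AUC and Z-AUC computed.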

[7] = BET inhibitor-based combinations targeting novel dependencies in MECOM-rearranged (r) AML: UCSD-AML1 cell line (AID 2202235); settings: UCSD-AML1 AML cells viability, CellTiter-Glo, 48 h; series mostly up to 46 µM; further: nearly all actives have a fitted effect of over 40% in size; further: potency means the concentration at half of the fitted maximal effect
Summary of the method: as §2

[8] = BET inhibitor-based combinations targeting novel dependencies in MECOM-rearranged (r) AML: AML-191 cell line (AID 2202236; further: nearly all actives have a fitted effect of over 35% in size; further: potency means the concentration at half of the fitted maximal effect); settings: AML-191 viability, CellTiter-Glo luminescence, 48 h; series mostly up to 46 µM
Summary of the method: as §1

[9] = BET inhibitor-based combinations targeting novel dependencies in MECOM-rearranged (r) AML: AML-194 cell line (AID 2202237; further: nearly all actives have a fitted effect of over 40% in size; further: potency means the concentration at half of the fitted maximal effect); settings: AML-194 (MECOM-r AML) viability, CellTiter-Glo, 48 h; series mostly up to 46 µM
Summary of the method: as §1

[10] = BET inhibitor-based combinations targeting novel dependencies in MECOM-rearranged (r) AML: MV-4-11 cell line (AID 2202233); settings: MV-4-11 AML viability, CellTiter-Glo luminescence, 48 h; series mostly up to 46 µM; further: nearly all actives have a fitted effect of over 45% in size; further: potency means the concentration at half of the fitted maximal effect
Summary of the method: as §2

COc1ncc(-c2ccc3c(Nc4cc(Oc5cc(F)cc(F)c5)cc(C(=O)O)c4)c(S(=O)(=O)NC4CC4)cnc3c2)c(OC)n1
inactive: activation [1] -3.34% | Potency [2] | Potency [3] | viability [4] 110% | Potency [5] | Potency [6] | Potency [7] | Potency [8] | Potency [9]

CCOc1cc(C(=O)N2CCC(N3CCN(C)CC3)CC2)ccc1Nc1ncc2c(n1)N(C1CCCC1)c1ccccc1C(=O)N2C
active: Potency [1] 30.1 µM | Potency [4] 14.8 µM | Potency [5] 3.32 µM | Potency [10] 1.66 µM | Potency [8] 11.8 µM | Potency [9] 8.33 µM
inactive: Potency [2] | Potency [3]

CNc1nccc(-c2cccnc2Oc2cc(C(=O)Nc3cccc(C(F)(F)F)c3)ccc2C)n1
inactive: activation [1] -0.576% | Potency [2] | Potency [3]
active: Potency [4] 16.6 µM | Potency [5] 2.35 µM | Potency [10] 2.95 µM | Potency [9] 6.61 µM

c1cncc(CN2CCC(n3ncc4c(N5CCOCC5)nc(-c5ccc6[nH]ccc6c5)nc43)CC2)c1
inactive: activation [1] -11.7% and 12.5% | Potency [2] | Potency [3]
active: Potency [4] 3.72 µM | Potency [5] 7.42 µM | Potency [6] 2.95 µM | Potency [7] 0.833 µM

O=C(c1cncc(Br)c1)N1CCC(N2CCCC2)CC1
inactive: activation [1] -12.4% and 0.333% | Potency [2] | Potency [3] | viability [4] 113% | Potency [5] | Potency [6] | Potency [7] | Potency [8] | Potency [9]

CNC1CCC(N(Cc2cccc(-c3ccncc3)c2)C(=O)c2sc3ccccc3c2Cl)CC1 (centres undefined)
inactive: Potency [2] | Potency [3]
active: Potency [1] 24.3 µM and 30.1 µM | Potency [4] 26.3 µM | Potency [5] 18.6 µM | Potency [10] 16.6 µM | Potency [8] 20.9 µM | Potency [9] 23.5 µM

CC1(C)[C@@H](O)CC[C@]2(C)[C@H]3C(=O)C=C4[C@@H]5C[C@@](C)(C(=O)O)CC[C@]5(C)CC[C@@]4(C)[C@]3(C)CC[C@@H]12
inactive: activation [1] 29.7% | Potency [2] | Potency [3] | viability [4] 112% | Potency [5] | Potency [10] | Potency [7] | Potency [8]

CCOC(=O)c1ccnc(CNCC(=O)N(CC)CCN(C)C)c1
inactive: activation [1] 8.33% | Potency [2] | Potency [3] | viability [4] 104% | Potency [5] | Potency [10] | Potency [8] | Potency [9]

CC1(C)CCC(CN2CCN(c3ccc(C(=O)NS(=O)(=O)c4ccc(NCC5CCOCC5)c([N+](=O)[O-])c4)c(Oc4cnc5[nH]ccc5c4)c3)CC2)=C(c2ccc(Cl)cc2)C1
inactive: activation [1] -10.9% | Potency [2] | Potency [3] | viability [4] 114%
active: Potency [5] 3.72 µM | Potency [10] 0.118 µM | Potency [8] 18.6 µM | Potency [9] 4.68 µM

Cc1ccccc1C(C(=O)NC1CCCCC1)N(C(=O)CNc1ccc(C#N)cc1)c1cccc(F)c1 (centres undefined)
inactive: activation [1] 17.1% and 3.57% | Potency [2] | Potency [3] | viability [4] 109% | Potency [5] | Potency [6] | Potency [7] | Potency [8] | Potency [9]

C1Cc2[nH]nc(-c3nn[nH]n3)c2C1
inactive: activation [1] 0.623% and -10.5% | Potency [2] | Potency [3] | viability [4] 120% | Potency [10] | Potency [6] | Potency [7] | Potency [8] | Potency [9]

CCNC(=O)[C@H]1O[C@@H](n2cnc3c(N)nc(NCCc4ccc(CCC(=O)O)cc4)nc32)[C@H](O)[C@@H]1O
inactive: activation [1] -4.46% | Potency [2] | Potency [3] | viability [4] 115% | Potency [5] | Potency [6] | Potency [8] | Potency [9]

O=C(NCc1cccc(O)c1)Nc1nc(-c2ccncc2)cs1
active: Potency [10] 9.34 µM
inactive: activation [1] 6.25% | Potency [2] | Potency [3] | viability [4] 92.2%

O=C1CCC[C@@H]2[C@H]3CCC[N+]4([O-])CCC[C@@H](CN12)[C@@H]34 (some centres undefined)
inactive: activation [1] 7.08% and -17.9% | Potency [2] | Potency [3] | viability [4] 118% | Potency [5] | Potency [6] | Potency [8] | Potency [9]

CCCCOC(=O)NS(=O)(=O)c1sc(CC(C)C)cc1-c1ccc(Cn2ccnc2)cc1
inactive: activation [1] 6.25% | Potency [2] | Potency [3] | viability [4] 80.2% | Potency [5] | Potency [7] | Potency [9]

COc1cc(CNC(=O)CCCC/C=C/C(C)C)ccc1O
inactive: activation [1] -7.14% | Potency [2] | Potency [3] | Potency [5]
active: Potency [4] 14.8 µM | Potency [9] 10.5 µM
